The text below walks through data of PubChem BioAssay (NCI).

Test in all cases: NCI-60 one-dose screen, 48 h (100 = growth as untreated, 0 = no growth, -100 = all killed)
Holding throughout (settings): 10 µM unless noted

Test [1] relates to SK-MEL-2 melanoma.
Test [2] has as its system EKVX NSCLC.
In test [3] the test system is SN12C renal.
Test [4] concerns UO-31 renal.
Test [5] relates to TK-10 renal.
Test [6] concerns ACHN renal.
For test [7], the system named is CAKI-1 renal.
Test [8] deals with A498 renal.
Test [9] deals with CCRF-CEM leukemia.
The subject of test [10] is MOLT-4 leukemia.
Test [11] has as its system SR leukemia.
In test [12] the test system is RPMI-8226 leukemia.
Test [13] relates to OVCAR-8 ovarian.
Test [14] relates to OVCAR-5 ovarian.
The test system of test [15] is OVCAR-4 ovarian.
Test [16] deals with IGROV1 ovarian.
The subject of test [17] is OVCAR-3 ovarian.
In test [18] the test system is HS 578T breast.
The subject of test [19] is NCI/ADR-RES ovarian.
Test [20] relates to SK-OV-3 ovarian.

This is part of a sample that, as a whole, favours compounds with a hit. Of some 83,000 tested, about 20% had one in any assay.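 96-well plates, one dose, 48 hours. Percent growth reported; active if below 10.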 Values without a mark were called inactive. Calls of active or inactive are those of the source.

`O=C1C=C(O)C(=O)C(CC2=C(O)C(=O)C=C(O)C2=O)=C1O`: the growth in test [1] was 104%; in [2], 102%; in test [3], 97.8%; in test [4] it was 94.6%; in test [5] it was 106%; in test [6] it was 97.5%. Further, the growth is 104% in [7]; 86.6% in [8]; 115% in [9]; 104% in test [10]; 103% in test [11]; 107% in [12]. Further, the growth in test [13] was 105%; in test [14] it was 91%; in test [15], 101%; in test [16] it was 109%; in test [17], 108%; in test [18], 99.4%. For the same molecule, in test [19], the growth is 99.6%.

On to `NC(=O)c1cc(Br)ccc1NC(=O)/C=C/c1ccccc1`, for which the growth in [1] was 47.7%; in [2], 46.4%; in [3] it was 48.3%; in [4] it was 37.7%; in test [5] it was 98.7%; in test [6] it was 64.4%. Besides, the growth is 53.2% in test [7]; 59.7% in test [8]; 9.57% (active) in test [9]; 36.8% in test [10]; -10.1% (active) in [11]; 24.4% in test [12]. Further, the growth is 54.4% in [13]; 49.9% in test [14]; 35.8% in [15]; 31.1% in test [20]; 86.6% in test [16]; -12.2% (active) in test [17]. Also, the growth is 16.3% in [18] and 11% in [19].

Turning to `O=C1Nc2c(ccc(Cl)c2Cl)/C1=C\c1ccc(C(F)(F)F)cc1`, the growth in [1] is 91.4%; in test [2], 55.2%; in [3] it was 79.7%; in [4], 57.9%; in test [5], 96.4%; in [6], 86.5%. The growth in [7] was 65.9%; in [8], 102%; in test [9], 6.78% (active); in test [10] it was 44.3%; in test [11], 104%; in test [12], 62.8%. In addition, the growth in [13] is 85.1%; in test [14], 83.9%; in [15], 75.1%; in test [20] it was 88.2%; in test [16] it was 54.1%; in test [18] it was 63.9%. Also, in test [19], the growth is 85.8%.
